Values joined by “and” are separate entries in the source; they are usually repeats but may differ in a detail not shown here. Equal entries are not always repeated. Results filed as inconclusive are left out. Where a structure was tested more than once in an assay, its records may differ in their call. Active and inactive are the calls of the source. Unless noted, calls come from the whole dose curve.

Test [1] is described as follows: Nuclear factor erythroid 2-related factor 2/antioxidant responsive element (Nrf2/ARE) small molecule agonists: qHTS cell viability counter screen in human keratinocytes (AID 1919968; active = well fitted curve in the direction sought with a large enough effect in the repeat runs; an effect the other way counts as inactive or inconclusive; note: nearly all actives have a fitted effect of over 55% in size). Summed up: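 In human HaCaT keratinocytes stably expressing an ARE-driven luciferase, compound exposure lasted 23 h at 37 C under 5% CO2. Viable cells are quantified with a protease-based fluorogenic reagent (CellTiter-Fluor) read 1 h after addition.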

A short description of test [2]: Nuclear factor erythroid 2-related factor 2/antioxidant responsive element (Nrf2/ARE) small molecule agonists: luciferase reporter gene qHTS assay in human keratinocytes (AID 1919969). Note: nearly all actives have a fitted effect of over 35% in size. Note: potency is the fitted concentration of half-maximal effect. In general terms: In a reporter assay the amount or activity of a reporter protein is the signal.
Test [3] addresses KiSS-1 receptor (Homo sapiens) (UniProt Q969F8). As to the kind of experiment: Human kisspeptin (KISS1R) small molecule agonists, calcium flux assay in KISS1R-HEK293 cells (AID 1920064; active = well fitted curve in the direction sought with a large enough effect in the repeat runs; an effect the other way counts as inactive or inconclusive). The essentials: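 Concentration-response testing used 15 concentrations in triplicate on human KISS1R-expressing HEK293 cells. Calcium-dependent fluorescence (Ex/Em 480/540) was followed kinetically for 3 min after compound transfer.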

A short description of test [4]: G protein-coupled receptor (GPCR) small molecule agonists, calcium flux assay: HEK293 wild type cell line counter screen (AID 1920065). Summed up: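 Fluorescence intensity signals activation. After overnight (18 h) culture and a 1 h calcium dye load at 37 C, compounds are added by pin tool and the plate read at 480/540 nm for 3 min in 1 s steps.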
For orientation: Calcium assays in cells follow changes in intracellular calcium, usually with a dye or a luminescent sensor.

The nature of test [5]: p53 small molecule agonists, cell-based qHTS assay with human liver microsomes (AID 1963577). The essentials: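 Compounds act here after metabolic activation: human liver microsomes and NADPH, both at 0.5 mg/mL final, were co-added to p53RE-bla cells. Incubation ran 16 h at 37 C, followed by LiveBLAzer detection.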
A general note: In qHTS, concentration-response curves come from the screen itself.

A short description of test [6]: p53 small molecule agonists, cell-based qHTS assay with rat liver microsomes (AID 1963578). Summed up: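 Read-out is beta-lactamase reporter fluorescence (LiveBLAzer, 2 h, room temperature, dark) in p53RE-bla cells treated 16 h at 37 C with compound, rat liver microsomes and NADPH, both 0.5 mg/mL final.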
Test [7] in a line: p53 small molecule agonists, cell-based qHTS assay with human liver microsomes: qHTS cell viability counter screen (AID 1963579). Note: nearly all actives have a fitted effect of over 45% in size. The essentials: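 Cells carrying the p53 response-element beta-lactamase reporter are treated for 16 h at 37 C with test compounds in the presence of human liver microsomes and NADPH (both 0.5 mg/mL final); ATP-based CellTiter-Glo luminescence then reports viability.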

The nature of test [8]: p53 small molecule agonists, cell-based qHTS assay with rat liver microsomes: qHTS cell viability counter screen (AID 1963580). Note: nearly all actives have a fitted effect of over 45% in size. The essentials: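 Cytotoxicity counter screen: intracellular ATP read by CellTiter-Glo luminescence in the p53 reporter wells. HCT-116 p53RE-bla cells were treated for 16 h at 37 C alongside rat liver microsomes and NADPH, each 0.5 mg/mL final.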

Test [9] is described as follows: p53 small molecule agonists, cell-based qHTS assay: qHTS cell viability counter screen (AID 1963581). Note: nearly all actives have a fitted effect of over 45% in size. Summed up: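 Luminescence from CellTiter-Glo, reflecting ATP content, serves as the cytotoxicity measure; it is taken after the 2 h reporter substrate step in HCT-116 p53RE-bla cells dosed for 16 h at 37 C.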
A short description of test [10]: p53 small molecule agonists, cell-based qHTS assay (AID 1963582; active = well fitted activation curve with a large enough effect in the signal ratio in the repeat runs, not every such curve was filed as active; the % refers to the signal ratio). The essentials: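 After plating, p53RE-bla cells sat 5 h in the incubator; compounds or DMSO vehicle were pinned in; a 16 h incubation at 37 C followed; FRET substrate was added and, 2 h later at RT, fluorescence was measured.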
The target of test [11] is 5-hydroxytryptamine receptor 2A (Homo sapiens) (UniProt P28223). As to the kind of experiment: 5-hydroxytryptamine receptor 2A (HTR2A) small molecule antagonists, cell-based qHTS assay (AID 1963586). Note: nearly all actives have a fitted effect of over 45% in size. Summed up:
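CHO cells stably expressing human HTR2A were plated for 18 h at 37 C, then loaded with calcium dye for 1 h. Compounds were preincubated 5 min at room temperature before DOI (4 nM solution) was added. Kinetic fluorescence was read for 3 min.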

The target is the same in test [12]. As to the kind of experiment: 5-hydroxytryptamine receptor 2A (HTR2A) small molecule agonists, cell-based qHTS assay (AID 1963587). Note: nearly all actives have a fitted effect of over 30% in size. Note: potency is the fitted concentration of half-maximal effect. Summed up:
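Kinetic calcium-flux fluorescence (2 min, 1 sec intervals) after compound addition in agonist mode. HTR2A-CHO cells were cultured 18 h, then dye-loaded 1 h at 37 C.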

Test [13] has as its target Muscarinic acetylcholine receptor M1 (Homo sapiens) (UniProt P11229). As to the kind of experiment: Cholinergic receptor muscarinic 1 (CHRM1) small molecule antagonists, cell-based qHTS assay (AID 1963588). Note: nearly all actives have a fitted effect of over 40% in size. Summed up:
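Compounds were tested at 15 concentrations in three independent runs. Dye-loaded CHRM1-CHO cells were exposed 5 min at room temperature before stimulation by acetylcholine added at 50nM. Intracellular calcium was read kinetically on FDSS for 3 min.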

The target is the same in test [14]. As to the kind of experiment: Cholinergic receptor muscarinic 1 (CHRM1) small molecule agonists, cell-based qHTS assay (AID 1963589). Note: nearly all actives have a fitted effect of over 35% in size. Note: potency is the fitted concentration of half-maximal effect. The essentials:
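Fluorescent calcium dye reports M1 activation in stably transfected CHO cells. Compounds, 15 concentrations, added after 1 h dye loading at 37 C; kinetic reading at 1 sec intervals.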

Test [15] in a line: cAMP Responsive Elements (CRE) small molecule agonists, cell-based qHTS assay (AID 1963590). The essentials: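 Compound exposure lasted 3 h at 37 C/5% CO2 in CRE-bla HEK 293T cells grown in assay medium with 10% dialyzed FBS and 25 mM HEPES. Reporter signal came from LiveBLAzer B/G FRET substrate, 2 h, room temperature.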
A short description of test [16]: cAMP Responsive Elements (CRE) small molecule antagonists, cell-based qHTS assay (AID 1963591; active = well fitted inhibition curve with a large enough effect in the signal ratio in the repeat runs, not every such curve was filed as active; the % refers to the signal ratio). The essentials:
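Stimulation used NKH477 at a final 0.25 uM for 3 h in compound-treated CRE-bla HEK293T cells, seeded 18 h beforehand. Reporter activity was measured with LiveBLAzer B/G FRET substrate after 2 h at room temperature.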

Test [17] concerns the target Beta-2 adrenergic receptor (Homo sapiens) (UniProt P07550). Nature of the test: Adrenergic beta2 receptor (ADRB2) small molecule antagonists, cell-based qHTS assay (AID 1963592). Note: series mostly up to about 92 µM; nearly all actives have a fitted effect of over 50% in size. The essentials: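 Assay format: CHO-ADRB2 cells, 18-20hr seeding at 37C/5% CO2, then compound plus 1nM isoproterenol agonist mix for 0.5hr RT. Homogeneous time-resolved fluorescence cAMP detection after 1hr, expressed as 665/615 nm ratio.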

Test [18] has the same target. As to the kind of experiment: Adrenergic beta2 receptor (ADRB2) small molecule agonists, cell-based qHTS assay (AID 1963593).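 Note: CHO cells stably overexpressing human ADRB2.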 The essentials: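 CHO cells stably over-expressing ADRB2 were plated overnight at 37C, then dosed with compounds plus a stimulation mix containing 100uM IBMX and 25uM Ro-20-1724 for 0.5hr at room temperature. cAMP was measured by HTRF competition, 1hr.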

Test [19] deals with D(2) dopamine receptor (Homo sapiens) (UniProt P14416). As to the kind of experiment: Dopamine D2 receptor (DRD2) small molecule agonists, cell-based qHTS assay (AID 1963594). Note: nearly all actives have a fitted effect of over 35% in size. Summed up:
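cAMP accumulation in DRD2-HEK293 cells measured by HTRF after 1 h detection; compounds added 10 min before NKH477 (200nM […]) forskolin-analogue stimulation, 30 min at room temperature, with Ro20-1724 present at 0.1 mM final.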

Test [20] shares this target. As to the kind of experiment: Dopamine D2 receptor (DRD2) small molecule antagonists, cell-based qHTS assay (AID 1963595; active = well fitted inhibition curve with a large enough effect in the signal ratio in the repeat runs, with a control signal flat; the % refers to the signal ratio). The essentials: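 Human DRD2 antagonist qHTS measuring cAMP by HTRF. The cells are exposed to compound for 10 min, then to NKH477 (200 nM) and quinpirole (12 nM) for 30 min at RT, with Ro20-1724 (0.1 mM) present throughout.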

Chain of 5-hydroxytryptamine receptor 2A (Homo sapiens) (P28223 whole entry, looked up): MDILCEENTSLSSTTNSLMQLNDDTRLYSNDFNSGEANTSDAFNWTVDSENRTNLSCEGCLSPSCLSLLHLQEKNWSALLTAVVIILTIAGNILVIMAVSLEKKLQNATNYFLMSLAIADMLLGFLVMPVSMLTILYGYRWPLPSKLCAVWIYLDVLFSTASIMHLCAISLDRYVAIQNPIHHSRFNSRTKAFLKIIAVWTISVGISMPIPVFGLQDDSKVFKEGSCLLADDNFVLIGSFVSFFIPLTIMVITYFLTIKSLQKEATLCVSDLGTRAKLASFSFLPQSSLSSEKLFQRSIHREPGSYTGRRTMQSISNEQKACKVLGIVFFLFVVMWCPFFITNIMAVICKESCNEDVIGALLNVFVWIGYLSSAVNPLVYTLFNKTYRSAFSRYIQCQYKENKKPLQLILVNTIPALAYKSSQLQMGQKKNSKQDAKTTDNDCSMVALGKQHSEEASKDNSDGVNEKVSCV
Chain of Beta-2 adrenergic receptor (Homo sapiens) (P07550 whole entry, looked up): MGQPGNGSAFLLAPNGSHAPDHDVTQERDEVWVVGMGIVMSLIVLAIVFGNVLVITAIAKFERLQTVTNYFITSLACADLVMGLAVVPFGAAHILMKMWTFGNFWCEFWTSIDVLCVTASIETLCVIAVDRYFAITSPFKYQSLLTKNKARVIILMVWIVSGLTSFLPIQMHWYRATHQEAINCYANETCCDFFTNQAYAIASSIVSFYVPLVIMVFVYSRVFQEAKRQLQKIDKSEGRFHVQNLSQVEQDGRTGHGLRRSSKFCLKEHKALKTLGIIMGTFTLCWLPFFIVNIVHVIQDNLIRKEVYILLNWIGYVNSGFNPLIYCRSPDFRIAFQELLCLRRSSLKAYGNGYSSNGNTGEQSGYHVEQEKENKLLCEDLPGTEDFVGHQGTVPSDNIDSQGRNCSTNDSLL
Chain of Muscarinic acetylcholine receptor M1 (Homo sapiens) (P11229 whole entry, looked up): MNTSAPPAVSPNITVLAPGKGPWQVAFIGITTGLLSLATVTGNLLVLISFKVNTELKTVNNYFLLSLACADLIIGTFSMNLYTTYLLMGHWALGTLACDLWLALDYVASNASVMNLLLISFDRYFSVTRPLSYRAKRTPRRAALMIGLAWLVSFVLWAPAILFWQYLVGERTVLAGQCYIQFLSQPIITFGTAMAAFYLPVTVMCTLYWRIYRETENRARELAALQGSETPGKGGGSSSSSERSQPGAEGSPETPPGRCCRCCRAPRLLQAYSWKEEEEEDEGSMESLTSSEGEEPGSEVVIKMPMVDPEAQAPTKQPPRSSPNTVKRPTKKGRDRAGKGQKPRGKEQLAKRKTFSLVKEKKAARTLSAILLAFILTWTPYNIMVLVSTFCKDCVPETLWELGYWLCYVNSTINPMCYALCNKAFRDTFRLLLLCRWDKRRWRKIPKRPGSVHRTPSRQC
Chain of KiSS-1 receptor (Homo sapiens) (Q969F8 whole entry, looked up): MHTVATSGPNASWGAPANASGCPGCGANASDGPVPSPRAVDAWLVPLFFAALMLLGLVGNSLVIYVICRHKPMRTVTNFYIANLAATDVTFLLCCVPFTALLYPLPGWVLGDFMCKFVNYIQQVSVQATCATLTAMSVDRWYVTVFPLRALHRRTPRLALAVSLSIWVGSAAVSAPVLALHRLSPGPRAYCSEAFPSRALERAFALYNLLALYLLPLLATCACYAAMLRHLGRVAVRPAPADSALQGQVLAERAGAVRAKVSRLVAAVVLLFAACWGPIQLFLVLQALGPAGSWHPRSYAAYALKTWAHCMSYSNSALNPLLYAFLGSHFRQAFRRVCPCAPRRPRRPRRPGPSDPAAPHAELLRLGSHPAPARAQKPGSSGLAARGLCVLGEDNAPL
Chain of D(2) dopamine receptor (Homo sapiens) (P14416 whole entry, looked up): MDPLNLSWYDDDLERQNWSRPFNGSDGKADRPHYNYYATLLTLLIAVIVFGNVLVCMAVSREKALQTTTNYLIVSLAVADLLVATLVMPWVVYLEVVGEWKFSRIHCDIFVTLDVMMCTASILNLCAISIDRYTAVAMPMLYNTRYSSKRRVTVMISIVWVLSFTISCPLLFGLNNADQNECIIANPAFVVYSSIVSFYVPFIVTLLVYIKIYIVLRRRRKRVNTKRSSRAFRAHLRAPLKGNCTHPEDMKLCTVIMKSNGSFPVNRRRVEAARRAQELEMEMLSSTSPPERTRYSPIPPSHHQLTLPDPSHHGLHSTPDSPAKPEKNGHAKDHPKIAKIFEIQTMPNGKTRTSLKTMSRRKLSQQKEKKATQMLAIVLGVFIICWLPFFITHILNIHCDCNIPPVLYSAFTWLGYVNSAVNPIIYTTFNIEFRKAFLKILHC

Turning to `CCOC(OCC)C(=O)c1ccccc1`, the Potency result in test [1], in test [2], in test [3], in test [4], in test [5] and in test [6] was “inactive” each time. For the same compound, the Potency entry in test [7], in test [8], in [9], in test [10], in test [11] and in [12] was “inactive” each time. For the same compound, the Potency result in test [13], in test [14], in test [15], in test [16], in test [17] and in test [18] was “inactive” in each case. Also, the Potency entry in test [19] and in [20] was “inactive” throughout.

Regarding `C[C@]12CC[C@H]3[C@@H](CCC4=CC(=O)CC[C@@]43C)[C@@H]1CC[C@@H]2C(=O)CO`, the Potency entry in [1], in [2], in test [3], in test [4], in [5] and in test [6] was “inactive” throughout. The Potency result in [7], in [8], in test [9], in test [10], in test [11] and in test [12] was “inactive” each time. Moreover, the Potency result in test [13], in test [14], in [17], in [18], in [19] and in test [20] was “inactive” each time.

As to `COC(/C=C(\C)CCC=C(C)C)OC`, the Potency entry in [1], in test [2], in test [3], in [4], in test [5] and in test [6] was “inactive” throughout. Also, the Potency result in test [7], in test [8], in test [9], in test [10], in test [11] and in [12] was “inactive” throughout. The Potency result in [13], in [15], in test [16], in test [17], in test [18] and in [19] was “inactive” in each case.

For the compound `NC(=O)Cc1cccc2ccccc12`, the Potency entry in test [1], in [2], in test [3], in test [4], in [5] and in [6] was “inactive” throughout. For the same compound, the Potency result in test [7], in test [8], in test [9], in test [10], in [11] and in [12] was “inactive” in each case. Moreover, the Potency entry in test [13], in test [14], in test [15], in test [16], in test [17] and in test [20] was “inactive” in each case.

Take `CC1(C)[C@@H]2CC[C@]3(C2)[C@@H]1C(=O)CCC3(C)C`: the Potency result in [1], in test [2], in test [3], in test [4], in test [5] and in test [6] was “inactive” each time. Also, the Potency result in test [7], in [8], in [9], in test [10], in test [11] and in [12] was “inactive” each time. Also, the Potency result in test [13], in test [15], in test [16], in test [17], in test [19] and in test [20] was “inactive” in each case.

On to `Cc1ccc(N)cc1[N+](=O)[O-]`, for which the Potency entry in [1], in [2], in test [3], in [4], in test [5] and in test [6] was “inactive” in each case. The Potency entry in test [7], in [8], in test [9], in test [10], in test [11] and in [12] was “inactive” throughout. In addition, the Potency entry in test [13], in test [14], in [15], in test [16], in [17] and in test [19] was “inactive” each time. The Potency result in test [20] is “inactive”.

Take `Nc1ccc(N)c(Cl)c1`: the Potency entry in test [1], in test [3], in test [4], in [5], in test [6] and in test [7] was “inactive” throughout. For the same compound, the Potency entry in test [8], in test [9], in test [10] and in [11] was “inactive” in each case. In addition, the Potency was 54.4 µM (active) and 27.3 µM (active) in [2]; “inactive and 21.9 µM (active)” in test [12]; “inactive and 43.6 µM (active)” in [14].

Source of the values: PubChem BioAssay (Tox21).
